Experimental data as given in PubChem BioAssay AID1851 (National Center for Advancing Translational Sciences (NCATS), 2009).
Among all 16,000 compounds or so, about 5,800 (36%) were called active. Inconclusive results (about 23%) are left out. Calls follow the shape of the dose curve; as a rule, active = well fitted curve in the direction sought with a large enough effect; inconclusive = small, poorly fitted or top-dose-only effect, or effect the other way; inactive = no such curve, though single readings can be large or run the other way. Some of the results follow.

Each molecule was assayed against Cytochrome P450 2C19 (Homo sapiens) (UniProt P33261) (assay: Cytochrome panel assay with activity outcomes). Details: recombinant CYP, pro-luciferin dealkylation, luminescence, p450-cyp2c19; series mostly up to 57.1 µM; activity, negative = inhibition: at the top concentration.
Chain of Cytochrome P450 2C19 (Homo sapiens) (P33261 whole entry, looked up): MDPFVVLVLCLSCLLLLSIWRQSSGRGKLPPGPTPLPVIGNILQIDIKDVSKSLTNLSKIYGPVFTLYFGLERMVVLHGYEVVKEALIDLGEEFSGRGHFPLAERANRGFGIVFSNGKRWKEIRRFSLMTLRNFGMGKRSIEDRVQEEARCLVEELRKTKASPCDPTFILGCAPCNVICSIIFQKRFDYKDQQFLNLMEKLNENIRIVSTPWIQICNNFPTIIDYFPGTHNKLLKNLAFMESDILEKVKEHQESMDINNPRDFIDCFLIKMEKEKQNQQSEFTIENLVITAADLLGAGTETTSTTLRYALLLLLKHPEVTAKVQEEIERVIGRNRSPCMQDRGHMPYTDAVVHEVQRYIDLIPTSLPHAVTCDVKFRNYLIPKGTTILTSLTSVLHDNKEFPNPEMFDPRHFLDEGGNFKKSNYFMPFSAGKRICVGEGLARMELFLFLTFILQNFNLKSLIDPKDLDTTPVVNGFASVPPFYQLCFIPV
% is scaled to controls: 0 for no effect and ±100 for the full control effect.

activity, negative = inhibition, inactive:
CC(C)CO/N=C1/[C@H]2O[C@@H]2[C@@H](O)[C@H]2[C@H]1CCn1c(=O)n(-c3ccccc3)c(=O)n12 15.7% [at 11.4 µM]
O=C(Nc1cccc(F)c1)N1CC2(CCN(C(=O)c3csnn3)CC2)C1 -37.6%
N=C(N)SCCc1ccncc1 9% [at 11.4 µM]
O=C(O)[C@@H](Cc1c[nH]c2ccccc12)C(=O)NO 84.7% [at 11.4 µM]
CCOC(=O)CCN1C(=O)[C@H]2[C@H]3[C@H](O)[C@H](O)C/C(=N/OC/C=C(\C)CCC=C(C)C)[C@@H]3CC[C@@H]2C1=O 6.34% [at 11.4 µM]
Cc1cc(N)c2cc(NC(=O)Nc3ccc4nc(C)cc(N)c4c3)ccc2n1 -6.46% [at 11.4 µM]
CC(=O)OC[C@@H]1O[C@H](C/C=N\O[C@@H](C)c2cc(-c3c(C)cc(C)cc3C)no2)C=C[C@@H]1OC(C)=O -35.1% [at 11.4 µM]
O=C(O)CCCSc1nc2ccccc2s1 20.2% [at 11.4 µM]
Cc1ccc(S(=O)(=O)N[C@H]2COC(=O)[C@@H](Cc3ccccc3)NC(=O)[C@@H](C)COC(=O)C/C=C\[C@@H]2C)cc1 32% [at 11.4 µM]
O=C(c1cccc(F)c1)N1CCC2(CC1)CCN(c1ccc(-c3ccccc3)cc1)CC2 6.49%
O=C(Cn1ccc(=O)[nH]c1=O)Nc1ccc(C(=O)O)c(O)c1 40.8% [at 11.4 µM]
CN1CCN(CCCNC(=O)C2CCN(c3nnc(-n4cccc4)s3)CC2)CC1 -20.2%
CCCCCCCCCCCCCCCCCCOC[C@@H](COP(=O)([O-])OCC[N+](C)(C)C)OC 25.4%
C/C(=N\NC(=O)c1cccc(Cl)c1)c1cccc(NC(=O)C(C)C)c1 13.8%
CC(C)=CCC/C(C)=C/CO/N=C1/C[C@@H](O)[C@@H](O)[C@@H]2[C@H]3C(=O)N(c4ccc(F)cc4F)C(=O)[C@@H]3CC[C@@H]12 -9.14% [at 11.4 µM]
O=C(O)C12CC3(C(=O)O)CC(C(=O)O)(CC(C(=O)O)(C1)C3=O)C2=O -11.5% [at 11.4 µM]
Cc1nnc(NS(=O)(=O)c2ccc(N)cc2)s1 23.1% [at 25.6 µM]
CCCCCCCCCCCCCCCC(=O)C(F)(F)F 19.4%
c1c[nH]c(CN2CCN(Cc3ncc[nH]3)CC2)n1 -25.8% [at 11.4 µM]
CC[C@](N)(C(=O)O)C(C)C 31.3% [at 11.4 µM]
S=c1nc[nH]c2c1ncn2Cc1ccco1 -0.307% [at 11.4 µM]
COc1ccccc1CNc1cc(-c2ccc(C(=O)N(C)C)cc2)ncn1 -35%
Cc1cnc(CNc2cc(-c3ccccc3CN(C)C)ncn2)cn1 -5.32%
Cc1noc(C)c1C(=O)N1CCC2(CCN(C(=O)NC(C)C)CC2)CC1 -42%
OC[C@@H]1NC[C@@H](O)[C@@H](O)[C@H]1O 17.9%
NS(=O)(=O)c1ccc(N=C2C(=O)Nc3ccccc32)cc1 -2.67% [at 11.4 µM]
CCCCN1CCCC[C@H]1C(=O)Nc1c(C)cccc1C -18.3% [at 25.6 µM]
Cc1ccc(-c2noc(-c3cc4ccccc4oc3=O)n2)cc1 -22.9%
CN1CCN(c2ncncc2-c2ccccc2Cl)CC1 -30.3%

AC50, active:
CCCNC(=O)OC[C@@H]1O[C@H](CCO/N=C\[C@@H](C)[C@H](OCc2ccccc2)C(C)C)C=C[C@@H]1Oc1ccc(OC)cc1 3160 nM
O=C(CSc1nc(-c2ccccc2)cs1)N1CCc2ccccc21 2000 nM
COC(=O)c1cc(OC)c(OC)cc1NC(=S)N1CCCCC1 6310 nM
CCc1ccc(CSc2nccn2-c2ccccc2)cc1 1580 nM
C=CCNc1oc(/C=C/c2ccccc2)nc1C#N 4470 nM
CC(C)(C)n1nnnc1C(c1cccnc1)N(Cc1ccccc1)Cc1ccco1 (centres undefined) 11200 nM
COc1ccccc1CCn1c(=O)c(-c2ccc(F)c(F)c2)nc2cncnc21 1260 nM
O=C(O)c1ccccc1N/N=C\c1ccnc2ccccc12 15800 nM
CC(C)CNC(=O)CCCc1c[nH]c2ccccc12 2240 nM
COc1ccc(O[C@H]2C=C[C@@H](c3ccccc3)O[C@H]2COC(=O)CC/C(C)=N/O[C@@H]2O[C@H](COC(C)=O)[C@H](OC(C)=O)[C@H](OC(C)=O)[C@H]2OC(C)=O)cc1 1580 nM
Cc1ccc(/C=C/C2=Cc3c(sc(NC(=O)CSc4n[nH]c(N)n4)c3C#N)C(C)(C)C2)o1 4470 nM
COc1ccc(C(=O)NN)cc1COc1ccc(Br)cc1 251 nM
CCCNC(=O)OC[C@H]1O[C@@H](CCO/N=C\[C@@H](NS(=O)(=O)c2ccc(C)cc2)[C@H](C)/C=C\CC(=O)OC)C=C[C@@H]1Oc1ccc(OC)cc1 3160 nM
O=C(NC(NC(=S)Nc1cc(Cl)ccc1Cl)C(Cl)(Cl)Cl)c1ccco1 (centres undefined) 1580 nM
COc1ccc(Cl)cc1NC(=O)C12CCC(C)(C(=O)O1)C2(C)C (centres undefined) 1260 nM
C/C(=C\c1ccco1)C1C(C#N)=C(N)Oc2n[nH]c(-c3ccccc3)c21 (centres undefined) 2240 nM
c1ccc2sc(SCSc3nc4ccccc4s3)nc2c1 1260 nM
CCOC(=O)c1c2ccc(OCC(=O)N/N=C/c3ccc(Cl)cc3)cc2n2ccccc12 2510 nM
CC1Cc2ccccc2N1C(=O)C1CCCCN1S(=O)(=O)c1ccccc1 (centres undefined) 2240 nM
CCC(C(=O)c1ccccc1)N(C(=O)c1ccccc1Cl)N1C(=O)C2C3C=CC(C3)C2C1=O (centres undefined) 3550 nM
